# According to ChEMBL document CHEMBL3988442, “University of Dundee, Small-Polar-MMV Screening Library” (2021):
# For some assays here: Entries with a potency or affinity are not part of this list.
# Experiments:
# Set-up in all cases: scale not given: direction of the effect not stated beside the values
# [1] = target: Protein translocase subunit SecA (Escherichia coli (strain K12)) (UniProt P10408); test: Assay to Identify E. coli SecA ATPase Inhibitors; format: functional; conditions: 30 µM
# [2] = target: T1, Ubiquitin-activating enzyme e1, putative (Leishmania donovani (strain BPK282A1)) (UniProt E9BSI1); test: Leishmania donovani Ubiquitin Activating Enzyme (LdE1); format: functional; conditions: 30 µM
# T1 sequence (whole entry): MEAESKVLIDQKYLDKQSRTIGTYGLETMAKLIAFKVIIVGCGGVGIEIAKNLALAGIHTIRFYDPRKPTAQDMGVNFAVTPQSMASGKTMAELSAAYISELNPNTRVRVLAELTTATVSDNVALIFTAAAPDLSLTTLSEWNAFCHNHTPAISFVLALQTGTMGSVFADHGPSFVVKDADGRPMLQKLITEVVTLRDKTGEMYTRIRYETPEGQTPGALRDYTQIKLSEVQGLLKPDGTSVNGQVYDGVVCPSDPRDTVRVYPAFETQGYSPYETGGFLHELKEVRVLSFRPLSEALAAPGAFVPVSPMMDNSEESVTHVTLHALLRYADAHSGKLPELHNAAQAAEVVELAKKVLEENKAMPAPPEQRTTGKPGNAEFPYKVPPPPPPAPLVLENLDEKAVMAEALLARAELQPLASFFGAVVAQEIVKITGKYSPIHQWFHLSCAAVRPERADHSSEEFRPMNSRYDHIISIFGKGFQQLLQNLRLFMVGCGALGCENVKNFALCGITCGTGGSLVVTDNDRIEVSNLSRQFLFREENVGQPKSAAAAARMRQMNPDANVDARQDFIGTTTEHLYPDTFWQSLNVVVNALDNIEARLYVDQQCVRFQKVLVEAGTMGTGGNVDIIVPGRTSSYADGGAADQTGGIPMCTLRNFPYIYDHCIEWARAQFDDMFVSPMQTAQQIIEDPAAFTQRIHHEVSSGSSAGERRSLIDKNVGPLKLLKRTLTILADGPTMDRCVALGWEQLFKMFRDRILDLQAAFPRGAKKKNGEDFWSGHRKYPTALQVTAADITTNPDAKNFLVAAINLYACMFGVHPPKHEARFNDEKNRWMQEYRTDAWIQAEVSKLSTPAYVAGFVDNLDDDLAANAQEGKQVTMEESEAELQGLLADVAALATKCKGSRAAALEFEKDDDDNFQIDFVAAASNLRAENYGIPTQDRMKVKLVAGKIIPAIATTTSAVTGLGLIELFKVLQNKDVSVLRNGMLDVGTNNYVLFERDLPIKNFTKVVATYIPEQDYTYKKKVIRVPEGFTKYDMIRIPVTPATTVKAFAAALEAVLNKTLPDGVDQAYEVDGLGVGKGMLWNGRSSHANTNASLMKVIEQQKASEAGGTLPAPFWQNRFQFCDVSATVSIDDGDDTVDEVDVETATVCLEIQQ
# [3] = target: AMP-activated protein kinase, AMPK (Homo sapiens) (UniProt P54646+O43741+P54619+Q9UGJ0+Q9Y478+Q13131+Q9UGI9); test: AMP-dependent Kinase enzyme assay. An in vitro enzyme assay that detects ADP turnover that is directly proportional to AMPK activity. This uses naive AMPK that is activated during the assay with MK-8722; format: functional; conditions: 30 µM
# [4] = target: Sialic acid-binding Ig-like lectin 9 (Homo sapiens) (UniProt Q9Y336); test: Hs-Siglec9 ALPHAscreen SOP 20170721; conditions: 10 µM
# Sequence of Sialic acid-binding Ig-like lectin 9 (Homo sapiens) (Q9Y336 whole entry): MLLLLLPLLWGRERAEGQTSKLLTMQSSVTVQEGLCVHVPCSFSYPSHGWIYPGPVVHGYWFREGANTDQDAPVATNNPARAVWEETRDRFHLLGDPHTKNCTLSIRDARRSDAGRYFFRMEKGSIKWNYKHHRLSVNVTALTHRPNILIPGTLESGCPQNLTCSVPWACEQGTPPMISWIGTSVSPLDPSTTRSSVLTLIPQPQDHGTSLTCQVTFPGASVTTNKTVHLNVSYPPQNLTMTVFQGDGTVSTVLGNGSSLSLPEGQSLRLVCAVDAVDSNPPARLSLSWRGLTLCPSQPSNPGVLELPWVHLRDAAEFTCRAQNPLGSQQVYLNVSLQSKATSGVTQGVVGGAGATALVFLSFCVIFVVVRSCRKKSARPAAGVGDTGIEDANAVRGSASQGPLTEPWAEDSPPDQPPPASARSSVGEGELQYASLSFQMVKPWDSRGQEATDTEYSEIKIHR
# Trypanosoma cruzi = test: Trypanosoma cruzi phosphomannomutase and mannose-1-phosphate guanylyltransferase assay; format: functional; conditions: 10 µM
# [5] = target: T2, Arginase-2, mitochondrial (Homo sapiens) (UniProt P78540); test: in vitro enzyme assay to detect the production of urea directly proportional to the activity of Arginase II; format: functional; conditions: 33.3 µM; note: in the data most compounds retested in dose-response had high values
# T2 sequence (whole entry): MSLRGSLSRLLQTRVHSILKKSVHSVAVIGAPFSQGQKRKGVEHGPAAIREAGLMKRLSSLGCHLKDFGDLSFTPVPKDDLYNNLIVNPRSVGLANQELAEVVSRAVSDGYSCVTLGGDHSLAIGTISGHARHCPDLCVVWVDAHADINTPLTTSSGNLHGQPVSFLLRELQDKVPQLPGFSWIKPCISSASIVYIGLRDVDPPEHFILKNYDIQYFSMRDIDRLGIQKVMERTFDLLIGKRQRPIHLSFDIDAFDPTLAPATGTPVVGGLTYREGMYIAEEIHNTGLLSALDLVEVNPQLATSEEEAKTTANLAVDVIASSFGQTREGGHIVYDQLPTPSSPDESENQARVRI
# [6] = target: T3, Proteasome subunit beta (Trypanosoma cruzi) (UniProt O96673); test: Trypanosoma cruzi proteasome chymotrypsin-like activity (TcProtChymo) assay.; note: in the data most compounds retested in dose-response had high values; format: functional; conditions: 9.37 µM
# T3 sequence (whole entry): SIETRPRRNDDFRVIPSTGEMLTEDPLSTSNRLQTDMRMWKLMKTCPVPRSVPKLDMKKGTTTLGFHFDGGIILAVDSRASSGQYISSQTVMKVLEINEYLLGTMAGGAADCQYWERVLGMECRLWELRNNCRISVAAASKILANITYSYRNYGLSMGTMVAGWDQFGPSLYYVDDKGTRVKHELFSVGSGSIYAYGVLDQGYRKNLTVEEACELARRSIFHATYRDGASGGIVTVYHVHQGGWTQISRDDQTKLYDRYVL
# Homo sapiens = organism: Homo sapiens; test: To identify inhibition of the IFN signalling (Jak-Stat) pathway via expression of an eGFP reporter gene under the control of an IFN-stimulated response element (ISRE) containing MxA promoter.; format: functional; conditions: 30 µM
# [7] = target: T4, Tyrosyl-tRNA synthetase, putative (Trypanosoma cruzi (strain CL Brener)) (UniProt Q4DSP6); test: Trypanosoma cruzi tyrosyl tRNA synthetase (TcYRS) _High Tyrosine SOP; format: functional; conditions: 30 µM; note: in the data most compounds retested in dose-response had high values
# T4 sequence (whole entry): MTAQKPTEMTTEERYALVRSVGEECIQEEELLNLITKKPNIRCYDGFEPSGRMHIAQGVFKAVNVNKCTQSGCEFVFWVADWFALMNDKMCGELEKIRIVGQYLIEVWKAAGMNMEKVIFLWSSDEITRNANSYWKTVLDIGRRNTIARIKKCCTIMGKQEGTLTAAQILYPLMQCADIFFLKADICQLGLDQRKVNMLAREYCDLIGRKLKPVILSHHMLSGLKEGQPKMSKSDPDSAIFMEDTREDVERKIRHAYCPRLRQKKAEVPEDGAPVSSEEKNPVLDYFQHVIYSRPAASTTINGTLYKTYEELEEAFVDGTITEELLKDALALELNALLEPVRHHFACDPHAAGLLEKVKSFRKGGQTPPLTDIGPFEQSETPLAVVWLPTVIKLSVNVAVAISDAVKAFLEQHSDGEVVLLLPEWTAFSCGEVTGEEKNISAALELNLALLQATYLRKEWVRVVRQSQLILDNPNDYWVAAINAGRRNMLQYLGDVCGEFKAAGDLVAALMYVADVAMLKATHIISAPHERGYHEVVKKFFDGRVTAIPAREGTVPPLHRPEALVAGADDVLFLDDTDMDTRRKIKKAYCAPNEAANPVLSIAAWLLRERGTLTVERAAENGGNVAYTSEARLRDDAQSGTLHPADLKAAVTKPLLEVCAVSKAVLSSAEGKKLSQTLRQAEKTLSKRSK
# [8] = target: T4, Tyrosyl-tRNA synthetase, putative (Trypanosoma cruzi (strain CL Brener)); test: Trypanosoma cruzi tyrosyl tRNA synthetase (TcYRS) SOP; format: functional; conditions: 30 µM
# [9] = target: Chromo domain-containing protein 1 (Saccharomyces cerevisiae (strain ATCC 204508 / S288c) (Baker's yeast)) (UniProt P32657); test: ScCHD-1 Enzyme Inhibition Assay; format: functional; conditions: 30 µM; note: in the data most compounds retested in dose-response had high values
# Sequence of Chromo domain-containing protein 1 (Saccharomyces cerevisiae (strain ATCC 204508 / S288c) (Baker's yeast)) (P32657 whole entry, the tested form may be a part): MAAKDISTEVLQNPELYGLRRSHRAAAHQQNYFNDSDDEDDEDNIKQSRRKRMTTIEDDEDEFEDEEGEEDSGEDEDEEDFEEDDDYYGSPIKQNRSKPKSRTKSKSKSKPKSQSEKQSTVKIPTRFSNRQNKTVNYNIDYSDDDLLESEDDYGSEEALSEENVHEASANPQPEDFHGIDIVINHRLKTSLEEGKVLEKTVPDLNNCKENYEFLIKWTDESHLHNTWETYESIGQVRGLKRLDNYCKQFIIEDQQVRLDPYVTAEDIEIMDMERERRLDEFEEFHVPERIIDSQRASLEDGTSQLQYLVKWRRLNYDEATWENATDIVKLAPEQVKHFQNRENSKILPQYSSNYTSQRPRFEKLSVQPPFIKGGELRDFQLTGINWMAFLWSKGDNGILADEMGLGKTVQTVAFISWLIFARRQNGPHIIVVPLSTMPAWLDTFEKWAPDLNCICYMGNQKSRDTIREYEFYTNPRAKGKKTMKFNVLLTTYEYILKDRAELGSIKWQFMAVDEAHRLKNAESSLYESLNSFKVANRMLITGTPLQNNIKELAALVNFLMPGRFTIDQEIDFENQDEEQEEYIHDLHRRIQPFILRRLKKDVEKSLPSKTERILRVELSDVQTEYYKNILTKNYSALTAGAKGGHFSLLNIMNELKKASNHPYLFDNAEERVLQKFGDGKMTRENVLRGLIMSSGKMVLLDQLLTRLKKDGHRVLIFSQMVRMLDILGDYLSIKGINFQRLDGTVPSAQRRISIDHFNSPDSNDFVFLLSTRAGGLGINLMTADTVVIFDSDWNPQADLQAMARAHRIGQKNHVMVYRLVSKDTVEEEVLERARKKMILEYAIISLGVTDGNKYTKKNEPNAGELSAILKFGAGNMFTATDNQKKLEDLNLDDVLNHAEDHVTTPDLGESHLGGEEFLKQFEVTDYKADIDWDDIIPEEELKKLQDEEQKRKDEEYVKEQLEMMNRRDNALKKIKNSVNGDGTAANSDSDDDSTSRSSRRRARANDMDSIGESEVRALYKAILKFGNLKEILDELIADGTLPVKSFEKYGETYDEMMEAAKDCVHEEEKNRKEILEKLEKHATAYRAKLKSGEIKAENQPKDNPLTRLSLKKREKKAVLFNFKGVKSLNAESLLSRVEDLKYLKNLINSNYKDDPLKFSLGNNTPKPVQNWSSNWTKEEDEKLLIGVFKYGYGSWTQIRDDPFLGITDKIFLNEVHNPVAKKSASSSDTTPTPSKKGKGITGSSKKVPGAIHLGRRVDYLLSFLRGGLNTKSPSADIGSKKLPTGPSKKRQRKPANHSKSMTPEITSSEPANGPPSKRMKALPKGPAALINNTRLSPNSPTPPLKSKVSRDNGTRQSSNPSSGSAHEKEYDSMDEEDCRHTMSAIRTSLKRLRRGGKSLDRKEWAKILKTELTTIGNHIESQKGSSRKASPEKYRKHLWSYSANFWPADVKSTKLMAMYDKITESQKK
# Sequence of Protein translocase subunit SecA (Escherichia coli (strain K12)) (P10408 whole entry): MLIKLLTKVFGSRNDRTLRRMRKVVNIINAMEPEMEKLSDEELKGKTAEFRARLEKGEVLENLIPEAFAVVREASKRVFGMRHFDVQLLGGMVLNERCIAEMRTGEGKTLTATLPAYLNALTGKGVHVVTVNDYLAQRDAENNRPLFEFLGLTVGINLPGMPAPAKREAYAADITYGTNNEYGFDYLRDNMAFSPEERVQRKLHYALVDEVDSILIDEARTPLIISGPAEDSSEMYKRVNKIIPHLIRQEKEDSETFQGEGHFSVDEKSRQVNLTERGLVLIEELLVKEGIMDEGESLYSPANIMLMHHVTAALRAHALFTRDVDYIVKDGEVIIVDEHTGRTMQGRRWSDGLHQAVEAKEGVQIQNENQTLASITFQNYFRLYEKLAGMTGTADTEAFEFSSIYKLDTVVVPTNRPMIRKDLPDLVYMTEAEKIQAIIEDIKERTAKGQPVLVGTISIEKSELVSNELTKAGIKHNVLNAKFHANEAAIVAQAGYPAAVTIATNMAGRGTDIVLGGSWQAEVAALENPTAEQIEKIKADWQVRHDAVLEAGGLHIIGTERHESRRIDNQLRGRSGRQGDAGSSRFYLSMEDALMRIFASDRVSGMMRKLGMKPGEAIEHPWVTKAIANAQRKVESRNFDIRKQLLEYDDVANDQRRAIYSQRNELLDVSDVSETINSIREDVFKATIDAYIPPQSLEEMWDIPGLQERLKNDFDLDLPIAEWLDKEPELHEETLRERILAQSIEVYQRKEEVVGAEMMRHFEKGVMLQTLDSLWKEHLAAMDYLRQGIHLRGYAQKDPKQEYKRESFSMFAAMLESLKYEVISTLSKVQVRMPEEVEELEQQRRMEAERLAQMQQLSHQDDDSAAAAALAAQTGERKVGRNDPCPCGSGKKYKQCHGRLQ
Structure (SMILES),Percent Effect [1],Percent Effect [2],Percent Effect [3],Percent Effect [4],Percent Effect (Trypanosoma cruzi),Percent Effect [5],Percent Effect [6],Percent Effect (Homo sapiens),Percent Effect [7],Percent Effect [8],Percent Effect [9]
c1ccc(-n2ccnc2)c(CNCC2CNc3ccnn3C2)c1 (stereo not given),-2.24%,18.2%,-5.79%,12.2%,7.68%,1.07%,2.53%,17.5%,5.83%,21.9%,-7.36%
CCc1noc(C(C)N(C)CC(=O)Nc2cccc(C)n2)n1 (stereo not given),0.372%,0%,5.73%,0.963%,-0.979%,0.909%,7.28%,0.0607%,-1.07%,0%,2.92%
CC(C(=O)NCCCn1ccnc1)n1cc(Br)cn1 (stereo not given),-3.65%,2.6%,-2.79%,7.47%,3.83%,-33.1%,10.7%,-6.92%,7.53%,18.5%,-2%
CO[C@H]1CCN(c2ncccn2)[C@H]1Cc1ccccc1,1.4%,2.6%,-1.1%,7.23%,-3.25%,-13.8%,16%,13.8%,5.38%,8.64%,-1.72%
COc1cccc2c1ccn2CCC(=O)NCCCC(=O)O,-1.03%,20%,1.22%,-4.11%,-4.32%,-2.99%,13.5%,-6.02%,5.29%,5.13%,-9.24%
CCOC(=O)N1CCN(c2nc(NCCCO)c3ccccc3n2)CC1,-3.88%,-1.33%,5.25%,7.39%,5.5%,-0.88%,0.739%,15.2%,2.12%,5.13%,-3.87%
CC(C)NC(=O)C1CN(C(N)=O)Cc2ccnn2C1 (stereo not given),-0.679%,10.7%,5.48%,1.25%,0.579%,-58.2%,9.91%,0.0597%,3.12%,15%,-5.6%
Cn1ccnc1CN1CCCC(Cc2ccccn2)C1 (stereo not given),-7.44%,20.3%,-4.84%,1.21%,4.94%,-2.55%,13.6%,1.89%,4.3%,16.9%,-20.2%
Cc1nc(N2CCN(C(=O)C3CC3)CC2)c2c(n1)c(C)nn2C,-1.08%,6.67%,0.162%,0.614%,3.73%,-4.75%,10.2%,18.7%,6.35%,12.8%,-11.8%
CCN(CC)CCNC(=O)c1ccn(COc2cc(C)cc(C)c2)n1,-1.61%,9.33%,0.388%,2.31%,-0.197%,-8.28%,21.4%,0.95%,6.35%,15.4%,-9.92%
